# Columns and labels:
# Assay type in all cases: functional
# [1] = system: Plasmodium falciparum; test: GSK_TCMDC: Inhibition of Plasmodium falciparum 3D7 in whole red blood cells, using parasite LDH activity as an index of growth. Test compounds present at 2uM
# [2] = system: Plasmodium falciparum; test: GSK_TCMDC: Inhibition of Plasmodium falciparum Dd2 in whole red blood cells, using parasite LDH activity as an index of growth. Test compounds present at 2uM
# [3] = system: HepG2; test: GSK_TCMDC: Percent inhibition of human HepG2 cell line. Test compounds present at 10uM.
SMILES,Inhibition [1] [%],Inhibition [2] [%],Inhibition [3] [%]
COc1ccccc1C(=O)Nc1ccc(Nc2nc(C)cc(N(C)C)n2)cc1,100,76,1
CCN(CC)/C(=N/C(=N)Nc1ccc(Cl)c(Cl)c1)NCCCCCCN/C(=N\C(=N)Nc1ccc(Cl)c(Cl)c1)N(CC)CC,94,90,1
CN1CCCC1CCNCc1cccc(-c2cnc(N3CCCC(C)(C)C3)nc2)c1 (stereo unspecified),98,95,99
COc1cc(OC)cc(-c2nn(-c3ccc([N+](=O)[O-])cc3C#N)c(=S)n2Cc2ccco2)c1,100,100,11
c1cncc(Oc2ccc(Nc3ccnc4cc(-c5cccc(CN6CCCCC6)c5)ccc34)cc2)c1,100,100,33
Fc1ccc2[nH]c(-c3cccc(-c4ccc(CN5CCN(c6cnccn6)CC5)cc4)c3)nc2c1.O=C(O)C(F)(F)F,96,31,19
COc1ccccc1-n1c(SCC(=O)Nc2ccccc2F)nc2cccnc21,96,88,0
COc1ccc(NC(=O)CCNc2cc(C)nc(NCc3ccccc3C)n2)cc1.O=C(O)C(F)(F)F,94,61,7
O=C(/C=C/c1ccc(Cl)c(Cl)c1)NCCCCCCN1CCCN(C(=O)Nc2ccc(Cl)c(C(F)(F)F)c2)CC1,100,24,25
Cc1nc(-c2cccc(C(=O)N(Cc3cncn3Cc3cccc(C(F)(F)F)c3)CC3CC3)c2)cs1,97,17,7
CC(C)(C)c1ccc(S(=O)(=O)Nc2cc(Cl)ccc2Cn2ccc(N3CCNCC3)nc2=O)cc1.O=C(O)C(F)(F)F,95,74,0
CC(C)(CNC(=O)C1CCN(CCOCc2ccccc2)CC1)c1nc(-c2ccc(Cl)c(O)c2)c(-c2ccncc2)[nH]1.Cl,100,18,11
Cc1noc(C)c1-c1cccc(CNCc2ccc(-c3cccc(-c4nc5cc(C(F)(F)F)ccc5[nH]4)c3)cc2)c1.O=C(O)C(F)(F)F,100,97,37
CC1(C)N=C(N)N=C(N)N1O.Cl,93,1,7
CC(C)N1CCN(C(=O)c2ccc(CNCCCN3CCN(c4cccc(Cl)c4Cl)CC3)s2)CC1.Cl,100,44,51
COc1cc2nc(N3CCN(C(=O)c4ccco4)CC3)nc(NCc3ccccc3)c2cc1OC,100,99,16
CC(C)N(CCOc1ccc2c(c1)N(C(=O)Nc1ccc(Cl)c(Cl)c1)CC2)C(C)C.O=C(O)C(F)(F)F,100,39,15
Cl.FC(F)(F)c1ccccc1OCc1cc(-c2ccncc2)c(COc2ccccc2C(F)(F)F)cc1C1=CCNCC1,98,81,31
Cc1cccc2nc(-c3cccc(-c4ccc(NC(=O)Nc5ccc(F)c(F)c5F)cc4)c3)[nH]c12,100,100,61
Oc1ccc2[nH]cc(C3CCN(CCCNCc4ccc(-c5ccccc5)cc4)CC3)c2c1,100,0,22
COc1cccc(OC(C)(C)c2nc(N[C@@H](C)c3ccccc3)c3cn[nH]c3n2)c1,89,69,44
CN1CCN(Cc2cc3cc(NC(=O)/C=C/c4cccc(Cl)c4)ccc3s2)CC1.Cl,100,72,54
COCCOc1ccc(Nc2nccc(-c3c(-c4cccc(NC(=O)c5c(F)cccc5F)c4)nn4ccccc34)n2)cc1F,90,60,62
COc1ccc(-c2cccc(NC(=O)c3ccccc3)c2)cc1CN1CCCN(C)CC1.O=C(O)C(F)(F)F,98,25,22
O=C(NC1CC1)C1CCN(Cc2cc3ccccc3n2Cc2ccc(Cl)cc2)CC1,95,96,16
O=C(Nc1ccc(Cl)cc1F)N[C@H]1CCN(CCCCCNC(=O)C2CC2c2ccc(Cl)c(Cl)c2)C1 (stereo partly specified),87,0,29
CCNC(=O)c1ccc(-n2nc(C)cc2-c2ccccc2)cc1,89,54,11

# From ChEMBL document CHEMBL1157539, “Thousands of chemical starting points for antimalarial lead identification” (Nature, 2010)
